According to PubChem BioAssay (Tox21):
Results filed as inconclusive are left out. Calls of active or inactive are those of the source. Calls follow the shape of the dose curve; as a rule, active = well fitted inhibition curve with a large enough effect in the repeat runs; inconclusive = weak or mixed curves, or effect the other way; inactive = no such curve, though single readings can be large or run the other way.

What follows are compounds tested against Nuclear receptor subfamily 1 group I member 3 (Homo sapiens) (UniProt Q14994) (assay: qHTS assay to identify small molecule antagonists of the constitutive androstane receptor (CAR) signaling pathway (AID 1224838;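 also: HepG2 cells stably expressing hCAR with CYP2B6 luciferase reporter stimulated by CITCO; nearly all actives have a fitted effect of over 40% in size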)). Conditions: HepG2-CYP2B6-hCAR luciferase, CITCO-stimulated, 24 h; series mostly up to 92.4 µM; activity, negative = inhibition: at the top concentration.
Chain of Nuclear receptor subfamily 1 group I member 3 (Homo sapiens) (Q14994 whole entry, looked up): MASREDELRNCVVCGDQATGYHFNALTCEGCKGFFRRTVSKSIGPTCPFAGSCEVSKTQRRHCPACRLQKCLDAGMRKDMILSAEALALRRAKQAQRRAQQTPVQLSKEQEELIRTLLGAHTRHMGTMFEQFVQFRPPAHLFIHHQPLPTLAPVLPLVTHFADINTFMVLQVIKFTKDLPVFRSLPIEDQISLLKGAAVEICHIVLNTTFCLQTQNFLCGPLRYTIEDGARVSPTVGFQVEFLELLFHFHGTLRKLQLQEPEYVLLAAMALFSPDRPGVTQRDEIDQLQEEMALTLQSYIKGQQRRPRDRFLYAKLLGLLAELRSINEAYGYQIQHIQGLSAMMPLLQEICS
Excerpt: U.S. Tox21 Program National Center for Advancing Translational Sciences [NCATS] NIH Chemical Genomics Center [NCGC] U.S. Environmental Protection Agency [EPA] National Institutes of Environmental Health Sciences [NIEHS] National Toxicology Program [NTP] U.S. Food and Drug Administration [FDA] Tox21 Assay Overview: The constitutive androstane receptor (CAR) is a nuclear receptor which regulates multiple drug metabolizing enzymes (DMEs) and transporters. Activating CAR will generally increase the transcription and subsequent translation of CYP2B6 and CYP3A4. These two DMEs represent about 50% of the drug metabolizing potential in the body. When CAR is deactivated, the metabolizing potential in the body will decrease, subsequently increasing the toxicity in the body or lowering the therapeutic potential of a pro-drug. Recently, there have also been studies performed indicating CARs role in energy metabolism and cancer therapy. Therefore, inhibiting CARs activity could have a potential effect on diabetes and cancer. Identifying environmental toxins and compounds which modulate CAR, through the use of the Tox21 10K compound collection, will be an important step in determining the toxicity and potential therapeutic effects these factors will have on the human body.
Tox21 Assay Protocol Summary: A double-stable (hCAR and CYP2B6-2.2kb) transfected cell line, derived from human hepatoma (HepG2) cells, was utilized for the duration of the quantitative high-throughput screens. The HepG2-CYP2B6-hCAR cells suspended in DMEM culture medium supplemented with 10% FBS, 5 ug/mL blasticidin, 0.5 mg/mL geneticin, 100 U/mL penicillin and 100 ug/mL streptomycin were dispensed at 2500 cells/4 uL/well in 1536-well white solid bottom plates using a Multidrop Combi. After the assay plates were incubated at 37 C/5% CO2 for 4 hrs, 23 nL of compounds at 15 concentrations (from 5-48 columns) or positive control (from 1 to 4 columns) were transferred to the assay plates using a Pintool station. One uL of CITCO, was added using a Flying Reagent Dispenser to generate a final concentration of 50 nM CITCO inside each well. After a 24 hr incubation period at 37 C/5% CO2, four uL of ONE-Glo reagent was added into the assay plates using a Flying Reagent Dispenser. After a 30 min incubation period at room temperature, the luminescence intensity in the assay plates was measured using a ViewLux plate reader.
% is scaled to controls: 0 for no effect and ±100 for the full control effect; potency is read from the fitted curve at half-maximal effect.

Compound | activity, negative = inhibition | Potency
CCn1nc(C)c2c1C(=O)NCC(c1ccc(O)cc1)=N2 | 63.5% (inactive) | –
CC(=O)OCC(=O)[C@@]12OC(C)(C)O[C@@H]1C[C@H]1[C@@H]3C[C@H](F)C4=CC(=O)C=C[C@]4(C)[C@@]3(F)[C@@H](O)C[C@@]12C | -1.15% [at 42.5 µM] (inactive) | –
C[N+](C)(C)CCOC(N)=O | 23% [at 42.5 µM] (inactive) | –
CC(=O)Nc1ccccc1C | 4.51% (inactive) | –
CCCOc1ccc(S(=O)(=O)N2CCN(CC)CC2)cc1-c1nc2c(CC)n(Cc3ccccn3)nc2c(=O)[nH]1 | 24.4% (inactive) | –
CC(C)c1nnc2ccc(-c3ocnc3-c3cc(F)ccc3F)cn12 | -2.17% (inactive) | –
CCCCC1C(=O)N(c2ccccc2)N(c2ccc(O)cc2)C1=O (stereo not given) | – | 29.8 µM (active)
Cc1ccc(S(=O)(=O)NC2CCCCC2)cc1 | 47.6% (inactive) | –
NCC1CCCC(CN)C1 (stereo not given) | -0.474% (inactive) | –
O=C(O)c1snc(Cl)c1Cl | 36.2% (inactive) | –
CC(=O)OCC(=O)[C@H]1CC[C@H]2[C@@H]3CCC4=CC(=O)CC[C@]4(C)[C@H]3CC[C@]12C | -11.6% [at 42.5 µM] (inactive) | –
Cc1ccnc2ccccc12 | 18.4% (inactive) | –
CC(=O)CC(c1ccc([N+](=O)[O-])cc1)c1c(O)c2ccccc2oc1=O (stereo not given) | 8.29% [at 42.5 µM] (inactive) | –
CCOC(=O)c1ccccc1OC | 5.37% (inactive) | –
O=C(C(=O)c1ccccc1)c1ccccc1 | 31.2% (inactive) | –
CC(COc1ccc(C(C)(C)C)cc1)OS(=O)OCCCl (stereo not given) | – | 1.73 µM (active)
CCc1nn(CCCN2CCN(c3cccc(Cl)c3)CC2)c(=O)n1CCOc1ccccc1 | 85.5% [at 42.5 µM] (inactive) | –
O=C(O)c1cccc(O)c1 | -8.65% (inactive) | –
CCCCC(CC)C(=O)OCCOCCOCCOCCOC(=O)C(CC)CCCC (stereo not given) | -7.89% (inactive) | –
CC(=N\O)/C(C)=N/O | 1.88% (inactive) | –

Compound | activity, negative = inhibition | Potency
CCCCCCOC(=O)CCCCCCCC(=O)OCCCCCC | -4.07% (inactive) | –
Cc1cc(O)c2c(O)c3c(O)cccc3cc2c1 | 292% [at 42.5 µM] (inactive) | –
CCCCCCCCCCCC[N+](C)(C)CCCS(=O)(=O)[O-] | -0.12% (inactive) | –
CCCC1C(CC)=CC(CC)=CN1c1ccccc1 (stereo not given) | -4.63% (inactive) | –
O=S(=O)(c1ccccc1)c1ccc(Cl)cc1 | 67.4% (inactive) | –
Cc1ccc(Nc2nccc(N(C)c3ccc4c(C)n(C)nc4c3)n2)cc1S(N)(=O)=O | -0.863% [at 42.5 µM] (inactive) | –
CCc1c2c(nc3ccc(OC(=O)N4CCC(N5CCCCC5)CC4)cc13)-c1cc3c(c(=O)n1C2)COC(=O)[C@]3(O)CC | – | 2.98 µM (active)
CCCCOC(=O)CCS | – | 24.3 µM (active)
CCCCC/C(=C\c1ccccc1)CO | 14.2% (inactive) | –
O=[N+]([O-])c1cccc(S(=O)(=O)NCCNS(=O)(=O)c2cccc([N+](=O)[O-])c2)c1 | 66.4% [at 42.5 µM] (inactive) | –
C=CC(C)(O)CCCC(C)CCCC(C)CCCC(C)C (stereo not given) | -1.35% (inactive) | –
CC1=C(/C=C/C(C)=C\C=C\C(C)=C\C(=O)O)C(C)(C)CCC1 | 148% (inactive) | –
CC(C)C(OC(=O)c1ccccc1)C(C)(C)COC(=O)c1ccccc1 (stereo not given) | 10.3% (inactive) | –
CCOC(=O)[C@@H](C)Oc1ccc(Oc2nc3ccc(Cl)cc3o2)cc1 | 44.2% (inactive) | –
CC(CCc1ccc2c(c1)OCO2)NN (stereo not given) | 95% [at 42.5 µM] (inactive) | –
C[C@@H]1C[C@H]2[C@@H]3CCC4=CC(=O)C=C[C@]4(C)[C@@]3(F)[C@@H](O)C[C@]2(C)[C@H]1C(=O)CO | 36.7% [at 42.5 µM] (inactive) | –
O=C(/C=C/c1ccccc1)OCCCc1ccccc1 | 51.6% (inactive) | –
Cc1nc2ccccn2c(=O)c1CCN1CCC(C(=O)c2ccc(F)cc2)CC1 | 1.82% [at 42.5 µM] (inactive) | –
O=C(CCCCCCC(=O)Nc1ccccc1)NO | – | 3.76 µM (active)
CN1Cc2cc(C(=O)N3CCC(C4CCNCC4)CC3)ccc2N[C@@H](CC(=O)O)C1=O | 8.54% [at 42.5 µM] (inactive) | –
